“And” between values parts separate entries of the source, which are not always exact repeats. Equal values may be shown once. Inconclusive results are not listed. The source made the active and inactive calls. Calls come from the whole dose curve; as a rule, active = well fitted activation curve with a large enough effect; inconclusive = small, poorly fitted or top-dose-only effect; inactive = no such curve, though single readings can be large or run the other way.
Target: Cellular tumor antigen p53 (Homo sapiens) (UniProt P04637)
Test: Primary qHTS for small molecule compounds that upregulate eGFP-tagged delta133p53alpha (in N-terminal) cells. (AID 2060322); note: nearly all actives have a fitted effect of over 75% in size;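 for activation: cells pre-induced with doxycycline then dosed without doxycycline; series mostly up to about 56 µM; 0% = DMSO vehicle and 100% = reference activator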
Settings: NCI-H358 eGFP-delta133p53alpha fluorescence, 24 h; activation: active compounds read high
Method in brief: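 NCI-H358 cells pre-induced 24 h with 10 ng/ml doxycycline for eGFP-delta133p53alpha, plated dox-free and exposed 24 h at 37C to titrated compounds. Fixed, Hoechst-stained; gated GFP peak intensity by laser scanning cytometry, normalized to DMSO (0%) and 57.5 uM 5-azacytidine (100%).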
Potency is the fitted concentration of half-maximal effect.

Sequence of Cellular tumor antigen p53 (Homo sapiens) (P04637 whole entry, looked up): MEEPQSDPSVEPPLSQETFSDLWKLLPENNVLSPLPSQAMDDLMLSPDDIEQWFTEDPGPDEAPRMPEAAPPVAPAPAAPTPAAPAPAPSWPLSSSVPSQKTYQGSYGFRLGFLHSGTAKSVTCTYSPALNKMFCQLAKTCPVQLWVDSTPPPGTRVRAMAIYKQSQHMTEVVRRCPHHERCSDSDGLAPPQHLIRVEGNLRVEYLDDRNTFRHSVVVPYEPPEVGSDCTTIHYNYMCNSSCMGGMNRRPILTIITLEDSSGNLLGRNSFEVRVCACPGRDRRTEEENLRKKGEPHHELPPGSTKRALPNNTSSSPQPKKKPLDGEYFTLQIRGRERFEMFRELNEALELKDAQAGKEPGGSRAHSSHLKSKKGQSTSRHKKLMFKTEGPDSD

Q: With `CCCCc1oc2ccccc2c1C(=O)c1cc(I)c(OCCN(CC)CC)c(I)c1` as the compound, how does the activation read?
A: -16.4% (inactive) and -32.6% (inactive)

Q: How did the activation turn out when `CCc1c(O)cc(O)c(C(=O)c2ccc(OCCN3CCOCC3)c(OC)c2)c1CC(=O)N(CCOC)CCOC` was run?
A: 38.5% (inactive)

Q: How did the activation turn out when `C=C1C(=O)OC(CCCCCCCC)C1C(=O)O` (configuration not stated) was run?
A: -0.0763% (inactive)

Q: `O=C(c1ccc(F)cc1)N1CCC[C@H](c2nc(-c3ccc(F)cc3)no2)C1` was tested. Which activation did it give?
A: 6.17% (inactive)

Q: Which activation does the source give for `CC(=O)Oc1ccccc1C(=O)Nc1ncc([N+](=O)[O-])s1` here?
A: -2.09% (inactive) and 33.3% (inactive)

Q: Which Potency does the source give for `CCN(CC)CCCCNc1nc2cc(Cl)c(Cl)cc2nc1-c1ccc(-c2cccs2)s1` here?
A: 6.85 µM (active)

Q: With `O=C(O)c1c(Cl)c(Cl)c(Cl)c(Cl)c1-c1c2cc(I)c(=O)c(I)c-2oc2c(I)c(O)c(I)cc12` as the compound, how does the activation read?
A: -18.2% (inactive)

Q: Which activation does the source give for `Cc1ccc(NC(=O)c2ccc(CN3CCN(C)CC3)cc2)cc1Nc1nc(-c2cccnc2)cs1` here?
A: 4.59% (inactive)

Q: How did the activation turn out when `Cc1ccc(NC(=O)c2ccc(CN3CCN(C)CC3)cc2)cc1Nc1nccc(-c2cccnc2)n1` was run?
A: -19.4% (inactive) and -18.4% (inactive) and -2.86% (inactive)

Q: For `COC(=O)C1C2CC3c4[nH]c5cc(OC)ccc5c4CCN3CC2CC(OC(=O)c2cc(OC)c(OC)c(OC)c2)C1OC` (configuration not stated), which activation is on record?
A: 4.12% (inactive)

Q: For `Cc1nc2ccc(C(=O)N3CCC4(CC3)CC(=O)c3c(cnn3C(C)C)C4)cc2[nH]1`, which activation is on record?
A: 23% (inactive)

Q: `CCc1ccc(CCOc2ccc(CC3SC(=O)NC3=O)cc2)nc1` (configuration not stated) was tested. Which activation did it give?
A: 7.53% (inactive) and -1.15% (inactive)

Q: With `S=P(N1CC1)(N1CC1)N1CC1` as the compound, how does the activation read?
A: 31.6% (inactive)

Q: Which activation does the source give for `NC(=O)[C@@H](CCC(F)(F)F)N(Cc1ccc(-c2ncon2)cc1F)S(=O)(=O)c1ccc(Cl)cc1` here?
A: 12.6% (inactive)

Q: How did the activation turn out when `COc1cc2ncn(-c3cc(OCc4ccccc4S(C)(=O)=O)c(C#N)s3)c2cc1OC` was run?
A: -10.5% (inactive)

Q: How did the activation turn out when `CCCCCCCc1ccc(CCc2cccc(O)c2C(=O)O)cc1` was run?
A: -21.9% (inactive) and 7.82% (inactive)

Q: Which activation does the source give for `Cc1cc2c(F)c(Oc3ncnn4cc(OC[C@@H](C)O)c(C)c34)ccc2[nH]1` here?
A: -34.1% (inactive)

Q: For `Clc1ccc(COC(Cn2ccnc2)c2ccc(Cl)cc2Cl)c(Cl)c1` (configuration not stated), which activation is on record?
A: -18.8% (inactive)

Q: With `COc1ccc(-n2c(C)c([N+](=O)[O-])c3ccc(O)cc32)cc1` as the compound, how does the activation read?
A: -5.31% (inactive)

Q: Which activation does the source give for `N#CC(c1ccc(Cl)cc1)c1c(Cl)cc(-n2ncc(=O)[nH]c2=O)cc1Cl` (configuration not stated) here?
A: -23% (inactive)

Q: Which activation does the source give for `O=C(NCCCNc1nc(Nc2cccc(NC(=O)N3CCCC3)c2)ncc1I)c1cccs1` here?
A: 9.72% (inactive)

Q: Which activation does the source give for `CCOC(CN1C(=O)[C@](CC(=O)Nc2ccc(C)cc2)(NC(=O)Nc2ccc(C)cc2)c2ccccc21)OCC` here?
A: 0.237% (inactive)
